A selection: hits, their analogues and other compounds. The true share with any hit is near 4.3%.
HSF1 inhib = HSF1 inhibition. NIH3T3-HGL HSE-luciferase, MG132-induced, luminescence 8 h; active compounds read low. activity change, negative = inhibition, % at 7.5 µM (by protocol). 300,000 tested, 0.77% active. AID 2098;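 active means more than half of replicate wells show activity change below -50%, luminescence cut by over half; inconclusive means some wells, but at most half, below -50%; inactive means no replicate well below -50%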;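 further: luciferase reports HSF-1 transcriptional activity via heat shock element; 0% = median of DMSO wells and -100% = zero luminescence signal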
MITF TRPM1 HTS = MITF TRPM1 promoter activation in melanoma cells; SK-MEL-5 TRPM1-promoter luciferase, 24 h; % of positive control, neutral wells = 0; activation, % at 12.5 µM; 300,000 tested, 0.75% active;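 active means mean activation of at least 80% with every replicate also reaching 80%; inconclusive means mean reaches 80% but some replicate falls short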;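 further: 0% = neutral control wells and 100% = parthenolide positive control wells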
esBAF inh = inhibitors of esBAF chromatin remodeling in mouse ES cells; Bmi1-luciferase knock-in reporter, 24 h; 100% = twice the neutral-well signal; reporter increase, % at 12.5 µM; 350,000 tested, 2% active; AID 602393; in the data active means activation above about 40%; inconclusive means no clear call, values can overlap the other calls;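 further: 0% = median of the plate's neutral control wells and 100% = double that signal; a rise in the Bmi1 reporter signal indicates esBAF inhibition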
Wnt bcat act = Wnt/beta-catenin pathway activation; AID 743398; activation, % at 9.35 µM; 300,000 tested, 1.2% active; Wnt/beta-catenin reporter cell assay, activator, plate reader; in the data active means activation above about 30%, passing the limit was not always enough; inconclusive means no clear call, values can overlap the other calls;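 further: 0% = neutral control wells and 100% = positive control wells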
SMARCA2 activ = increases SMARCA2 function in MMTV reporter cells; MG213 cells, MMTV-luciferase reporter, dexamethasone, overnight; activation, % at 9.1 µM; 370,000 tested, 1% active; in the data active means activation above about 7.8%;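 further: 0% = vehicle wells and 100% = reference activator wells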
HSF1 activator = increases HSF-1 driven luciferase reporter signal; NIH3T3-HGL HSF-1 luciferase reporter, MG132, 8 h; 100% = twice DMSO control signal; activation, % at 9 µM; 300,000 tested, 1.7% active; AID 504408;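 active means mean replicate activation of at least 50% with a set share of replicates each reaching 50%; inconclusive means only one of those two conditions met; inactive means mean below 50% and too few replicates reaching it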;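 further: 0% = median of the neutral control wells and 100% = twice that signal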
SMARCA2 act conf = SMARCA2 activation, confirmation screen | shares compounds with SMARCA2 activ | activation, % at 9.1 µM | 3,500 tested, 30% active | MG213 cells, MMTV-luciferase with dexamethasone, luminescence, overnight; MG213 cells expressing E1A, Rb sequestered; DMSO wells 0%, reference activator 100%;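 active means activation above its plate's cutoff, the mean activation of tested wells plus 3 SD, cut at about 7.9% in these data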
GAL4-VP16 Luc = counter-screen for SMARCA2 activators: GAL4-VP16 luciferase reporter activation; shares compounds with SMARCA2 activ; HEK293 GAL4-VP16 pG5luc reporter, luciferase luminescence; scaled: DMSO wells 0%, SAHA wells 100%; activation, % at 9.1 µM; 3,500 tested, 41% active; AID 686939;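 active means activation above the solvent-only control well mean plus 3 SD, averaged across control plates, cut at about 5.2% in these data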
* = called active by the depositor; ? = inconclusive; . = no result shown.

SMILES	HSF1 inhib	MITF TRPM1 HTS	esBAF inh	Wnt bcat act	SMARCA2 activ	HSF1 activator	SMARCA2 act conf	GAL4-VP16 Luc
N#CC(C#N)=Cc1ccc(NC(=O)c2ccc(Br)cc2)cc1	8	45	.	27	9.2*	11	4	5
COc1ccc2[nH]c3c(Cl)ncnc3c2c1	-10	-17	.	-1	0	-2	.	.
COc1cc(/C=N/N=C2/C(=O)Nc3ccccc32)ccc1O	-1	-8	.	.	-1	15	.	.
COCC(=O)N(C)C[C@@H]1Oc2ncc(C#CCC3CCCC3)cc2C(=O)N([C@H](C)CO)C[C@@H]1C	.	.	-9	.	.	.	.	.
N=C1c2ccccc2CN1c1ccc(S(=O)(=O)N2CCCCC2)cc1	-1	10	-5	0	-1	-9	.	.
Cc1noc(/C=C/Nc2ccc(F)cc2F)c1[N+](=O)[O-]	13	47	.	40*	8.0*	42	7	10*
CC1(C)Cc2c(C#N)c(NCCN3CCOCC3)nc(-c3ccco3)c2CO1	7	0	11	-5	0	7	.	.
CN1CCN(C(=O)C[C@@H]2CC[C@@H](NC(=O)Nc3ccccc3F)[C@@H](CO)O2)CC1	.	.	-5	.	.	.	.	.
CN=C1S/C(=C\c2ccc(O)c(OC)c2)C(=O)N1C	16	.	.	52*	8.9*	32	7	14*
COc1ccc(C(=O)Nc2cccc(NC(C)=O)c2)cc1	.	.	25	-1	5	.	.	.
CCN(CC)CCNc1ncnc2c1sc1nc(N3CCCC3)c3c(c12)CC(C)(C)OC3	4	-44	.	-1	8.3*	-4	4	0
CN(C)CC#Cc1ccc([C@H]2[C@H]3CN(CC4CCOCC4)CCCCN3[C@H]2CO)cc1	.	.	2	.	.	.	.	.
CC1(C)Cc2c(c(-c3ccco3)nc3sc4c(NCCCO)ncnc4c23)CO1	5	-2	-3	4	10.0*	5	15*	1
CC1=Nn2c(nc3sc4c(c3c2=O)CCCC4)SC1	3	55	.	21	10*	11	0	1
COc1ccc(C(=O)Nc2cccc(C)c2)cc1	14	.	14	58*	9.6*	62*	13*	8.4*
c1ccc2c(c1)CCN(C1=Nc3cccc4cccc1c34)C2	.	29	.	8	12*	.	4	3
CCOc1ccc(CCNC(=O)COC(=O)c2cccc(S(=O)(=O)N(C)C)c2)cc1OCC	.	2	-1	-2	1	.	.	.
CC=Cc1ccc2n(c1=O)C[C@H]1[C@H](CO)[C@@H](C(=O)NCc3ccc(F)cc3)[C@@H]2N1S(C)(=O)=O (mixture of isomers)	.	.	-5	.	.	.	.	.
CCOC(=O)c1sc(=NC(=O)c2cccc(C)c2)n(C)c1C	-1	49	.	14	13*	6	5	5.9*
CCOc1ccc(CCNC(=O)COC(=O)c2cccc(N(C)C)c2)cc1OCC	-18	44	54*	51*	8.1*	-22	3	8.7*
COc1ccccc1NC(=O)CCN1C(=O)c2ccccc2C1=O	11	2	-3	-2	9.5*	24	-3	-1
C[C@@H]1CN([C@H](C)CO)C(=O)Cc2cc(NC(=O)Nc3ccccc3)ccc2O[C@@H]1CN(C)S(=O)(=O)c1cn(C)cn1	.	.	0	.	.	.	.	.
C[C@@H]1CN([C@@H](C)CO)C(=O)c2cccc(NC(=O)Nc3ccc(F)cc3)c2O[C@@H]1CN(C)S(=O)(=O)c1ccccc1	.	.	4	.	.	.	.	.
CCCOc1ccc(C(=O)NNC(=S)NC(=O)c2cccs2)cc1	-55*	-14	-20	-6	13*	-62	3	0
CC1(C)Cc2c(sc(NC(=O)c3ccc(C(=O)c4ccccc4)cc3)c2C(N)=O)C(C)(C)N1	-3	-41	.	23	-2	4	.	.
SMILES	HSF1 inhib	MITF TRPM1 HTS	esBAF inh	Wnt bcat act	SMARCA2 activ	HSF1 activator	SMARCA2 act conf	GAL4-VP16 Luc
Cc1nc2c(OCc3ccc(F)cc3)cccn2c1N(C)C(=O)CCC1CCCC1	.	.	8	-3	-4	.	.	.
CC1(C)Cc2c(C#N)c(NCCO)nc(-c3ccco3)c2CO1	-52*	.	-10	-2	8.6*	-58	0	2
Cc1noc(C)c1NC(=O)Nc1ccc2c(c1)CC(=O)N([C@@H](C)CO)C[C@@H](C)[C@@H](CN(C)C(=O)Nc1ccc(C(F)(F)F)cc1)O2	.	.	2	.	.	.	.	.
Cc1cc(C)c2c(n1)sc1c(N3CCN(CCO)CC3)ncnc12	1	11	2	.	8.5*	-10	7	1
O=C(Nc1ccc2c(c1)[C@H]1C[C@@H](CC(=O)N3CCc4ccccc4C3)O[C@H](CO)[C@H]1O2)c1ccc2c(c1)OCO2	.	.	22	.	.	.	.	.
COc1ccc(NC(=O)CCN2C(=O)c3ccccc3C2=O)c(OC)c1	3	.	-4	0	-3	15	.	.
COc1ccc(C(=O)NNc2ccccc2)cc1	-3	5	.	-1	10*	4	-1	0
CCOC(=O)c1ccc(N2Cc3ccccc3C2=N)cc1	-26	46	17	0	12*	-35	11*	3
CCOC(=O)c1sc(=NC(=O)c2ccc(F)cc2)n(C)c1C	15	58	27	?	3	14	.	.
O=C1c2cccc3c([N+](=O)[O-])ccc(c23)C(=O)N1Cc1cccnc1	-2	-22	.	10	8	-8	.	.
N#C/C(=C/c1cc[nH]c1)C(N)=S	-10	-11	.	1	8.6*	-3	-4	1
CC(=Nc1ccccc1)C1=C(O)CSC1=O	-8	1	46*	-1	8.6*	-2	2	4
C[C@@H]1CN([C@H](C)CO)C(=O)c2cc(C#CC(C)(C)O)cnc2O[C@@H]1CN(C)Cc1cncnc1	.	.	-3	.	.	.	.	.
O=[N+]([O-])c1cccnc1NCCc1c[nH]c2ccccc12	24	64	?	30	8.8*	54*	13*	8.4*
O=C(CCN1CCCCC1)NCC[C@@H]1CC[C@H](NC(=O)C2CCOCC2)[C@H](CO)O1	.	.	6	.	.	.	.	.
COc1ccc(Cn2cc(C(=O)c3ccccc3)c(=O)c3cc(OC)ccc32)cc1	-17	-1	-7	1	8.9*	-28	-2	0
CCNC(=O)C[C@H]1CC[C@H]2[C@H](COc3ccc(NS(=O)(=O)c4ccccc4C)cc3C(=O)N2C)O1	.	.	2	.	.	.	.	.
Cc1ccc2c(c1)sc1nc(=O)n(-c3ccccc3)c(=O)n12	32	48	.	55*	12*	58*	8.4*	12*
CCOc1ccccc1N1CCN(C(=S)NCc2ccco2)CC1	10	2	.	.	8.1*	7	1	0
CC(C)N1CCC(N2CCN(Cc3ccc(-c4ccc(Cl)cc4)o3)CC2CCO)CC1 (stereo unspecified)	-10	36	-4	-2	9.9*	0	7	1
